PubChem BioAssay (Tox21)
A number with no mark means an inactive call. The source made the active and inactive calls. The call rests on the fitted dose curve; in most records, active means well fitted curve in the direction sought with a large enough effect in the repeat runs; inconclusive means weak or mixed curves; inactive means flat fitted curve, though single readings scatter.

Experiment: qHTS assay to test for compound auto fluorescence at 590 nm (red) in HEK293 cell free culture (AID 720683)
Conditions: cell-free medium autofluorescence, Ex540/Em590 red; series mostly up to 91.3 µM; fluorescence, % of fluorescent control: at the top concentration
In short: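 Cell-free wells of DMEM with 10% FBS received compound, and intrinsic fluorescence was read at excitation/emission 540/590 nm. Values expressed as equivalence to Rose Bengal sodium.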
On the % scale 0 is the no-effect control and ±100 the full control effect.

| Compound | fluorescence, % of fluorescent control | outcome |
| --- | --- | --- |
| CCN(CCO)CCO | -0.056% | – |
| CC(C)(C1CCC(O)CC1)C1CCC(O)CC1 (stereo unspecified) | -0.221% | – |
| COc1cccc(C=O)c1 | -0.0363% | – |
| C=CC1(C)OC(=O)N(c2cc(Cl)cc(Cl)c2)C1=O (stereo unspecified) | – | inactive |
| CNC(=O)NC(O)C(Cl)(Cl)Cl (stereo unspecified) | -0.645% [at 46 µM] | – |
| CCCC(C)(COC(N)=O)COC(N)=O | – | inactive |
| Cc1cc(OC(=O)N(C)C)nn1C(=O)N(C)C | -0.0375% | – |
| CS(=O)(=O)Cl | 0.0508% [at 95.7 µM] | – |
| NCC1(CC(=O)O)CCCCC1 | 0.0512% [at 18.6 µM] | – |
| [P]#[In] | 0.187% | – |
| O=C(Cl)/C=C/C(=O)Cl | -0.345% [at 95.7 µM] | – |
| CCOC(=O)NC(C)(C)Cc1ccc(Cl)cc1 | -0.57% [at 46 µM] | – |
| O=C(Cl)C(Cl)(Cl)Cl | 0.0662% | – |
| N#CN=C1SCCN1Cc1ccc(Cl)nc1 | 0.0608% | – |
| CN(CCO)CCO | 0.274% [at 95.7 µM] | – |
| COC(=O)c1ccccc1CS(=O)(=O)NC(=O)Nc1nc(OC)cc(OC)n1 | -0.0379% | – |
| CCOC1Oc2ccc(OS(C)(=O)=O)cc2C1(C)C (stereo unspecified) | 0.529% | – |
| C[N+]1(C)CCCCC1 | 0.339% | – |
| Cc1ccc(-c2nc3ccc(C)cn3c2CC(=O)N(C)C)cc1 | -0.134% [at 46 µM] | – |
| COc1cc(CCN)cc(OC)c1OC | -0.527% [at 95.7 µM] | – |
| CCC(C(N)=O)N1CCCC1=O (stereo unspecified) | 0.0364% [at 46 µM] | – |
| CN(C)CCc1c[nH]c2cccc(OP(=O)(O)O)c12 | -0.0604% | – |
| CCCCCCCCSC(=O)Oc1cc(Cl)nnc1-c1ccccc1 | 0.0061% | – |
| CCOP(=S)(OCC)Oc1ccc(Cl)cc1Cl | -0.53% | – |
| O=[N+]([O-])CCO | -0.184% [at 95.7 µM] | – |
| BrCc1ccc(Br)cc1 | 0.0561% | – |
| C[C@H](N)C(=O)c1ccccc1 | – | inactive |
| CCc1cc(OC)c(C[C@H](C)N)cc1OC | -0.513% [at 95.7 µM] | – |
| COC(=O)c1ccc(CBr)cc1 | -0.0271% [at 95.7 µM] | – |
| CCN[C@@H](C)Cc1cccc(C(F)(F)F)c1 | -0.625% | – |

Experiment: qHTS assay to test for compound auto fluorescence at 590 nm (red) in HepG2 cell free culture (AID 720684)
Conditions: cell-free medium autofluorescence, red 540/590 nm; series mostly up to 91.3 µM; fluorescence, % of Rose Bengal: at the top concentration
In short: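 Auto fluorescence equivalency versus Rose Bengal sodium, red channel Ex/Em 540/590 nm; compounds in cell-free MEM/10% FBS; DMSO vehicle control.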

| Compound | fluorescence, % of Rose Bengal | outcome |
| --- | --- | --- |
| CCN(CCO)CCO | -0.197% | – |
| C=CCc1cc(OC)c2c(c1)OCO2 | -0.0994% [at 95.7 µM] | – |
| COc1cccc(C=O)c1 | 0.101% | – |
| C=CC1(C)OC(=O)N(c2cc(Cl)cc(Cl)c2)C1=O (stereo unspecified) | – | inactive |
| CNC(=O)NC(O)C(Cl)(Cl)Cl (stereo unspecified) | -0.124% [at 46 µM] | – |
| COC(=O)[C@@H](N)CCCN/C(N)=N/[N+](=O)[O-] | -0.127% [at 46 µM] | – |
| CS(=O)(=O)Cl | 0.203% [at 95.7 µM] | – |
| NCC1(CC(=O)O)CCCCC1 | 0.0064% [at 18.6 µM] | – |
| COc1ccccc1OC | 0.0326% | – |
| [P]#[In] | 0.105% | – |
| O=C(Cl)/C=C/C(=O)Cl | -0.489% [at 95.7 µM] | – |
| CCOC(=O)NC(C)(C)Cc1ccc(Cl)cc1 | 0.0264% [at 46 µM] | – |
| O=c1[nH]oc2c1CCNC2 | -0.132% [at 46 µM] | – |
| O=C(Cl)C(Cl)(Cl)Cl | -0.0222% | – |
| CN(CCO)CCO | 0.239% [at 95.7 µM] | – |
| COC(=O)c1ccccc1CS(=O)(=O)NC(=O)Nc1nc(OC)cc(OC)n1 | 0.153% | – |
